Most compounds without a hit are left out; they make up all but 4.2% or so of the library.
NALP1 yeast inh = NALP1 inflammasome inhibitors in reconstituted yeast, colorimetric, S. cerevisiae, triplicate retest; S. cerevisiae NALP1/ASC/caspase-1 growth, X-gal OD620, 72 h; actives 0.61% (n = 280,000); inhibition, % at 10 µM; in the data active = inhibition mostly above about 24%, no sharp cut-off; inactive = mostly below about 32%
NLRP3 yeast inh = NALP3 inflammasome inhibitors in reconstituted yeast, primary screen, luminescence, uHTS | inhibition, % at 10 µM | actives 0.39% (n = 330,000) | Yeast reconstituted NLRP3/ASC/caspase-1, beta-gal luminescence, 24 h;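 active = inhibition of 50% or more; inactive = inhibition below 50%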
tim10-1 inh = growth inhibitors of tim10-1 mutant yeast, primary screen, luminescence, uHTS; S. cerevisiae tim10-1 ts strain growth, BacTiter-Glo, 24 h; inhibition, % at 20 µM; actives 2.2% (n = 330,000); AID 463190, 2010;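 active = inhibition of at least 40%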;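 note: mutant grown at 25 °C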
tim23-1 inh = growth inhibitors of tim23-1 mutant yeast, primary screen, luminescence, uHTS | S. cerevisiae tim23-1 growth, BacTiter-Glo luminescence, 24 h | inhibition, % at 20 µM | actives 1.3% (n = 330,000) | AID 463212, 2010;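 active = growth inhibition of the mutant yeast at or above 50%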;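 note: temperature-sensitive mutant grown at 25 °C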
TIM10 inh = growth inhibitors of isogenic TIM10 control yeast, primary screen, counter-screen for tim10-1 yeast inhibitor project, luminescence, uHTS. S. cerevisiae TIM10 strain growth, BacTiter-Glo luminescence, 24 h. inhibition, % at 10 µM. actives 1.4% (n = 330,000). AID 463195, 2010;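 active = inhibition of 40% or more at the single tested concentration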;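 note: wild-type TIM10 isogenic control strain grown at permissive 25 °C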
PfHsp90 yeast 2 = growth inhibition of PfHsp90-expressing yeast, primary screen, antimalarial PfHsp90 inhibitor project, S. cerevisiae, BacTiter-Glo luminescence, single point, set 2. BacTiter-Glo ATP, 48 h; yeast lacking PDR1 and PDR3 efflux regulators. inhibition, % at 9.4 µM. actives 0.32% (n = 310,000). AID 504621, 2011;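 active = every replicate shows inhibition above about 80%, whatever the replicate mean, limit read from the data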
NALP3 yeast conf = NALP3 inhibitors retested in yeast, confirmation, luminescence, single concentration; shares compounds with NLRP3 yeast inh; yeast expressing human NALP3; inhibition, % at 10 µM; actives 81% (n = 1,300); in the data active = inhibition above about 48%
Casp1-ASC yeast = CASP1-PYCARD signaling inhibition in yeast, confirmatory test, counterassay for NLRP3 inhibitor program, one-dose; shares compounds with NLRP3 yeast inh; actives 66% (n = 1,000); inhibition, % at 10 µM; yeast expressing Caspase-1-ASC, luminescence counter screen
NALP3 yeast rt = NALP3 inhibitors in yeast, repeat test, confirmation, luminescence, single concentration, retest. shares compounds with NLRP3 yeast inh. yeast expressing human NALP3, luminescence read-out. inhibition, % at 10 µM. actives 53% (n = 1,000)
Numbers stand for hits; 0 = inactive; - = no result given. Cut-off read from the data, not from the text of the source, unless noted: active = inhibition above about 50%; inactive = the rest.

SMILES | NALP1 yeast inh | NLRP3 yeast inh | tim10-1 inh | tim23-1 inh | TIM10 inh | PfHsp90 yeast 2 | NALP3 yeast conf | Casp1-ASC yeast | NALP3 yeast rt
Nc1c(-c2ccccc2)cnn1-c1cccc(C(F)(F)F)c1 | 0 | 59.6 | 0 | 0 | 0 | 0 | 62.3 | 61.9 | 52.9
O=C(COC(=O)c1cccs1)Nc1cccc(Cl)c1 | - | 0 | 0 | 0 | 0 | 0 | - | - | -
CCN(CC)S(=O)(=O)c1ccc(C(=O)Nc2cc(C)cc(C)c2)cc1 | 0 | 50.6 | 0 | 0 | 0 | 0 | 51.6 | 0 | 0
CCC(=O)NC(c1ccccc1OC)c1ccc2cccnc2c1O (stereo not given) | 0 | 0 | 0 | 0 | 0 | 0 | - | - | -
COc1cc(C)ccc1OCCOc1ccccc1Cl | 0 | 50.9 | 0 | 0 | 0 | 0 | 49.0 | 0 | 0
O=C(Nc1ccnn1C1CCN(Cc2ccc(O)c(Cl)c2)CC1)C1CCCC1 | 0 | 0 | 0 | 0 | 0 | 0 | - | - | -
CCc1ccccc1NC(=O)c1cc(-c2cccs2)on1 | 0 | 56.5 | 0 | 0 | 0 | 0 | 65.0 | 59.0 | 59.8
C=CCN(c1ccc(C(=O)Nc2ccc(NC(C)=O)cc2)cc1)S(C)(=O)=O | 0 | 0 | 0 | 0 | 0 | 0 | - | - | -
O=C(Nc1cccc(Cl)c1)c1cc(-c2ccco2)on1 | 0 | 59.1 | 0 | 0 | 0 | 0 | 74.2 | 62.6 | 0
Oc1c(N=Nc2ccccc2)sc2ccccc12 | 0 | 50.6 | 0 | 0 | 0 | 0 | 70.7 | - | -
CC(C)(C)c1ccc(C(=O)NC(=S)N2CCCC2)cc1 | 0 | 62.9 | 0 | 0 | 0 | 0 | 49.2 | 80.4 | 71.0
CN(C)C(=O)CSc1nc(-c2cccs2)c(-c2cccs2)[nH]1 | 0 | 0 | 0 | 0 | 0 | 0 | - | - | -
Clc1cc2nc3ccccn3c2cc1Cl | 0 | 67.2 | 0 | 0 | 0 | 0 | 0 | - | -
CCOC(=O)Cc1csc(NC(=O)c2ccncc2)n1 | 0 | 0 | 0 | 0 | 0 | 0 | - | - | -
C=CC(=O)Nc1cccc(N(C)c2ccnc(Nc3ccc(N4CCN(C)CC4)cc3)n2)c1 | - | - | - | - | - | 0 | - | - | -
O=C(NC1CC1)c1c(O)c2ccccc2[nH]c1=O | 0 | 68.7 | 0 | 0 | 0 | 0 | 75.4 | 0 | 0
Cn1nc(-c2ccccc2)c(C(=O)Nc2ccc(Cl)cc2)c1Cl | 0 | 81.3 | 0 | 0 | 0 | 0 | 86.2 | 54.7 | 0
CC12CCC(O)CC1=CCC1C2CCC2(C)C(c3ccn[nH]3)CCC12 (stereo not given) | - | - | - | - | - | 0 | - | - | -
Cc1cccc(Cc2cnc(N3C(=N)SC(C)C3=O)s2)c1 (stereo not given) | 0 | 0 | 0 | 0 | 0 | 0 | - | - | -
O=C(Nc1ccccc1)c1ccc(S(=O)(=O)N2CCCCC2)cc1 | 0 | 51.6 | 0 | 0 | 0 | 0 | 63.5 | 0 | 0
CCCN1CCCc2cc(CN)ccc21 | 0 | 53.9 | 0 | 0 | 0 | 0 | 59.8 | - | -
CC12CC3(C)CC(C)(C1)CC(NC(=O)N1CCCC1)(C2)C3 | 0 | 93.8 | 0 | 0 | 0 | 0 | 48.8 | 98.5 | 98.7
S=C(Nc1cc(Cl)cc(Cl)c1)NC1CCN(Cc2ccccc2)CC1 | 0 | 55.6 | 0 | 0 | 0 | 0 | 52.7 | - | -
COc1ccc(C(=O)NC2CCc3ccccc32)cc1OC1CCN(C(C)C)CC1 (stereo not given) | 0 | 0 | 0 | 0 | 0 | 0 | - | - | -
O=C(Nc1ccccc1)C(=O)c1c[nH]c2ccccc12 | 0 | 57.6 | 0 | 0 | 0 | 0 | 75.4 | 0 | 0
SMILES | NALP1 yeast inh | NLRP3 yeast inh | tim10-1 inh | tim23-1 inh | TIM10 inh | PfHsp90 yeast 2 | NALP3 yeast conf | Casp1-ASC yeast | NALP3 yeast rt
COc1ccc(-n2c(C)cc(C(=O)Cn3nc(C(=O)O)c4ccccc4c3=O)c2C)cc1 | 0 | 0 | 0 | 0 | 0 | 0 | - | - | -
COc1nc(-c2ccccc2)ncc1S(=O)(=O)c1ccccc1 | 0 | 56.7 | 0 | 0 | 0 | 0 | 0 | 0 | 0
CCOc1ccccc1NC(=O)C1(S(=O)(=O)c2ccc(Cl)cc2)CC1 | 0 | 0 | 0 | 0 | 0 | 0 | - | - | -
O=C(CCCOc1ccc(Cl)cc1Cl)N/N=C/c1ccc(Cl)cc1 | 0 | 0 | 0 | 0 | 0 | 0 | - | - | -
O=S(=O)(c1ccsc1)N1CC=C(c2ccccc2)CC1 | 0 | 58.4 | 0 | 0 | 0 | 0 | 61.1 | 0 | 0
CCn1cnc2cc(NCc3ccc(C)cc3)ccc21 | 0 | 0 | 0 | 0 | 0 | 0 | - | - | -
COC(=O)Cn1cnc(C(=O)Nc2ccc(C)c(C)c2)n1 | - | - | 0 | 0 | 0 | 0 | - | - | -
COC(=O)c1ccccc1NC(=O)C1CCCN(S(=O)(=O)c2ccc(OC)cc2)C1 (stereo not given) | 0 | 64.2 | 0 | 0 | 0 | 0 | 76.8 | 62.6 | 60.4
COc1ccc(CNC(=S)N/N=C/c2ccncc2)cc1 | 0 | 0 | 0 | 0 | 0 | 0 | - | - | -
N/C(=N\OC(=O)c1cccc(Br)c1)c1ccc([N+](=O)[O-])cc1 | 0 | 0 | 0 | 0 | 0 | 0 | - | - | -
c1cncc(C2OCC3(CO2)COC(c2cccnc2)OC3)c1 (stereo not given) | 0 | 0 | 0 | 0 | 0 | 0 | - | - | -
O=C(c1ccc(Br)o1)N1CCN(c2ccccn2)CC1 | 0 | 0 | 0 | 0 | 0 | 0 | - | - | -
CCOC(=O)Cc1csc(NC(=O)c2ccc(Cl)s2)n1 | 0 | 62.7 | 0 | 0 | 0 | 0 | 72.7 | 74.7 | 71.1
Cc1nc(C)c(C(=O)NNS(=O)(=O)c2ccccc2)s1 | - | 0 | 0 | 0 | 0 | 0 | - | - | -
COc1ccccc1N1CCN(C(=O)CSc2nc3ccccc3[nH]2)CC1 | 0 | 0 | 0 | 0 | 0 | 0 | - | - | -
COc1ccc(CNC(=O)[C@]2(C)CCC[C@@]3(C)C4CC[C@@]5(C)C[C@]4(CCC32)CC5=O)cc1 (stereo not given in full) | - | 51.3 | 0 | 0 | 0 | - | 0 | - | -
Cc1[nH]cnc1CSCCN | 0 | 57.6 | 0 | 0 | 0 | 0 | 69.4 | 53.6 | 65.2
CCCNc1nc(C)cc(-c2cc(C(=O)NC3CCCC3)on2)n1 | 0 | 62.5 | 0 | 0 | 0 | 0 | 80.8 | 51.3 | 0
COC1=CC(=O)C=C(OC)C1(O)CC(C)=O | - | - | - | - | - | 0 | - | - | -
Cc1ccc2c(c1)C(CCN)C(=O)N2Cc1ccccc1 (stereo not given) | 0 | 50.5 | 0 | 0 | 0 | 0 | 68.5 | 51.9 | 50.6

Screens: PubChem, several laboratories
